# Sampled rows, rich in hits. Any-hit rate of the full collection: about 22%.
# F-actin modifier: cytoskeleton assembly modification | HUVEC TNFa F-actin phalloidin imaging, high content | inhibition, % at 2 µM | 91,000 compounds, 0.18% hits;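 active = inhibition above the batch mean plus 3 SD and confirmed as a hit by visual image inspection, cut at about 30% in these data, passing the limit was not always enough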
# CYP2C19 act: activators of human cytochrome P450 2C19; P33261; activation factor at 5 µM; recombinant CYP2C19, luciferin-H EGE luminescence; hits give high values; 0 = fully inhibited enzyme, 1 = untreated enzyme; 96,000 tested, under 10 active;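 active = activation factor of at least 2 at 5 µM in the primary screen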;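 note: 0 = wells with 2.5 mM tranylcypromine and 1 = vehicle-only wells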
# CYP2C9 activ: increases human cytochrome P450 2C9 activity; P11712; recombinant CYP2C9, luciferin-H conversion, luminescence; hits give high values; factor 1 = untreated enzyme, 0 = blocked; activation factor at 5 µM; 96,000 compounds, 1.4% hits; AID 1024;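 active = activation factor of 2 or more for CYP2C9 at a 5 µM dose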;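 note: 0 = sulfaphenazole-blocked wells and 1 = vehicle-only wells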
# Target sequence (P11712 whole entry, looked up): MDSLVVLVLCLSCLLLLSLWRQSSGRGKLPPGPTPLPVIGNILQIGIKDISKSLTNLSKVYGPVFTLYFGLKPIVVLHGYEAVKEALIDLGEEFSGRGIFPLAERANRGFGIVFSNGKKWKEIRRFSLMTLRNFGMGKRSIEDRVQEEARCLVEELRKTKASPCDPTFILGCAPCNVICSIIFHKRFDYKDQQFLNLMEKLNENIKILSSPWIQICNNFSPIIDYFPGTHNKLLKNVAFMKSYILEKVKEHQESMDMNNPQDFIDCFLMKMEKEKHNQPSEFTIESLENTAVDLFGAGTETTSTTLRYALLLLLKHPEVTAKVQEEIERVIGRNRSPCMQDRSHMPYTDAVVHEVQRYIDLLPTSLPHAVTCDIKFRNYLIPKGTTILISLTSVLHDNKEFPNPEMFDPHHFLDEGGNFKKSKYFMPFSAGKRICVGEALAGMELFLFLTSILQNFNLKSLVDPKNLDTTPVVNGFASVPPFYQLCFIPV
# E-sel TNF inh: TNF alpha driven E-selectin expression inhibition; HUVEC TNFa-induced E-selectin immunofluorescence, high content; inhibition, % at 2 µM; 120,000 compounds, 0.71% hits; AID 1246;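 active = inhibition above the batch mean plus 3 SD, and confirmed as a hit on visual image review, cut at about 43% in these data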;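 note: 0% = TNF-stimulated DMSO wells and 100% = unstimulated control wells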
# CYP2C9 inhib: human CYP2C9 inhibition; 96,000 compounds, 20% hits; CYP2C9 Supersomes, luciferin-H conversion, luminescence; AID 777; P11712; inhibition, % at 5 µM;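 active = blocking of liver enzyme CYP2C9 beyond about 50% at 5 µM, limit read from the data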
# CYP2C19 inhib: human CYP2C19 inhibition. P33261. CYP2C19 Supersomes, luciferin-H EGE luminescence, 30 min. inhibition, % at 5 µM. 96,000 compounds, 21% hits;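 active = CYP2C19 inhibition above a set limit at 5 µM in the primary screen, cut at about 50% in these data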;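 note: plate controls were negative control wells for no effect and 2.5 mM tranylcypromine positive control for full effect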
# The depositor's hits bear a star; . = no result given.
SMILES,F-actin modifier,CYP2C19 act,CYP2C9 activ,E-sel TNF inh,CYP2C9 inhib,CYP2C19 inhib
COc1ccccc1NC(=O)c1ccc(NS(=O)(=O)c2c(C)noc2C)cc1,8,1,1.4,9,-44,4
Cc1cc(O)c(/C=N/Nc2ccccc2Cl)c(=O)o1,7,0.7,0.7,-25,27,30
C=C(C)Cn1c(N(CCO)Cc2ccccc2)nc2c1c(=O)[nH]c(=O)n2C,13,1.2,1.7,.,-67,-22
COc1cc(C(=O)NCc2cccc3ccccc23)cc(Cl)c1OC,-7,0.4,1.3,-18,-30,62*
NC(=O)c1ccccc1NC(=O)/C=C/c1c(Cl)cccc1Cl,-3,0.9,1.1,41,-9,5
O=C(Cc1ccccc1)N/N=C/c1cc(Br)c(Br)o1,13,1,1,12,-2,3
CCOC(=O)C1=C(c2ccccc2)NC(=S)NC1C (configuration not stated),23,0.5,0.9,21,8,52*
O=C(Nc1ccc2c(c1)OCO2)C1CCCN1C(=O)NCc1ccccc1 (configuration not stated),-4,0,0.3,.,72*,97*
O=C(O)c1cnc(-c2ccccc2)nc1Sc1ccc(Cl)cc1,-31,1,0.4,1,61*,4
O=C(Oc1ccc(Br)cc1C(=S)N1CCCCC1)c1cc([N+](=O)[O-])cc([N+](=O)[O-])c1,3,0.4,1,18,0,62*
CCOC(=O)C1CCCN(C(=O)CCNS(=O)(=O)c2ccc3c(c2)CCC(=O)N3)C1 (configuration not stated),4,1.2,1,.,1,-18
CC1CCN(c2c(NCc3ccc(C(=O)NCCc4ccc(Cl)cc4)cc3)c(=O)c2=O)CC1,.,.,.,-20,.,.
CCOc1ccc2oc(C(=O)NCC(C)(C)CN(C)C)c(C)c2c1,.,.,.,-13,.,.
CC(C)(C)n1nc2c(c1NC(=O)c1ccco1)CS(=O)C2 (configuration not stated),-2,1,1,-27,2,0
Cc1cc(C)nc(-n2nc(C)c(Br)c2Nc2ccc(Br)cc2)n1,-4,0.3,0.9,24,11,70*
FC(F)(F)c1ccc(Sc2nnc(-c3cccs3)n2CC2CCCO2)nc1 (configuration not stated),10,0.1,0.5,-27,52*,91*
CCCCNC(=O)CS(=O)Cc1nc(-c2ccc(C)cc2)oc1C (configuration not stated),2,1.1,0.8,-15,15,-7
COc1ccccc1C(=O)NCC(=O)Nc1ccccc1,-28,0.5,0.9,-7,9,51*
CCOc1cccc(C(=O)Nc2nnc(-c3ccco3)s2)c1,47,0.8,2.1*,3,-105,18
CN(C)c1ccc(CC(=O)c2nc3ccccc3s2)cc1,.,.,.,2,.,.
CCCS(=O)(=O)Nc1cc(C(F)(F)F)ccc1OCCOC,19,0.5,0.8,6,15,50*
O=S(=O)(Cc1ccccc1)N1CCc2ccccc21,-12,0.3,0.7,-31,35,69*
OC(COc1ccccc1)CN1CCCCCC1 (configuration not stated),.,.,.,-18,.,.
COc1ccc(S(=O)(=O)Nc2ccc(S(=O)(=O)N3CCCCC3)cc2)cc1,-7,0.8,0.2,-9,81*,16
CC1(C)CC(=O)C2=C(C1)N(c1ccc(F)cc1)C(N)=C(C#N)C2c1cccs1 (configuration not stated),-3,1,0.9,0,10,-2
SMILES,F-actin modifier,CYP2C19 act,CYP2C9 activ,E-sel TNF inh,CYP2C9 inhib,CYP2C19 inhib
O=C(C1CCCO1)N1CCN(c2ccc(F)cc2)CC1 (configuration not stated),2,.,.,12,.,.
O=C(COC(=O)C1c2ccccc2Oc2ccccc21)Nc1ccc2c(c1)OCO2,.,0.8,0.4,-30,58*,19
CS(=O)(=O)c1ccccc1COC(=O)Nc1ccc(Cl)cc1,4,0.3,1,-16,-1,69*
CCOc1cc(-c2noc(-c3ccncc3)n2)cc(Br)c1OC,.,0.2,0.7,.,32,76*
CC(C)(C)SCCNC(=O)COc1ccccc1,-14,0.7,0.9,-13,13,29
CCOc1ccc(-c2noc(-c3ccncc3)n2)cc1OCC,-3,0.3,0.2,-2,80*,70*
COC(=O)NC(NC(=S)Nc1ccc([N+](=O)[O-])cc1)C(Cl)(Cl)Cl (configuration not stated),1,.,.,-7,.,.
CCOC(=O)c1cnc2nc(NCc3ccc(OCc4ccccc4)cc3)[nH]n2c1=O,-1,0.8,0.1,.,87*,19
COCCNC(=S)NNC(=O)c1cccs1,.,.,.,-25,.,.
CCOC(=O)c1nn(-c2ccc(C)cc2)cc1O,-3,0.4,0.7,14,31,61*
CCOC(=O)N1CCN(S(=O)(=O)c2ccc(C)cc2)C1c1ccc(OC)cc1 (configuration not stated),-16,0.3,1.2,7,-16,74*
CC(=O)C1=C(O)C(=O)N(CCC(=O)O)C1c1ccccc1Cl (configuration not stated),6,1,1,.,4,1
COc1ccc(N(C)C(=O)Cc2c(C(=O)O)[nH]c3ccccc23)cc1,.,.,.,-5,.,.
COc1ccc(OC)c(-n2nnnc2SCC(=O)NCCc2ccccc2)c1,-7,0.4,0.5,-2,54*,60*
O=C(NCc1ccco1)C(c1cccs1)N(C(=O)C1COc2ccccc2O1)c1cccc(O)c1 (configuration not stated),11,0,0.1,-34,94*,97*
COCC(=O)NCCSc1c(C)[nH]c2ccccc12,-16,0.4,1.3,.,-32,58*
Clc1cc(Cl)cc(Nc2ncn[nH]2)c1,-10,0.5,1,-16,4,50*
O=C(O)C1(c2ccccc2)CCN(S(=O)(=O)c2cccs2)CC1,.,.,.,-30,.,.
Cc1cc(Cl)ccc1NC(=S)NCc1ccccc1,-7,0.2,0.8,-22,20,77*
O=C(c1ccc(F)cc1)N1CCCCC(Sc2nnc3ccccn23)C1=O (configuration not stated),4,1.2,1.2,6,-21,-18
Cc1ccc(Cl)cc1NC(=O)CC(O)(C(F)(F)F)C(F)(F)F,-9,0.3,0.6,-4,37,75*
Nc1nc2c(s1)CC(c1ccccc1)CC2 (configuration not stated),-1,0.3,0.6,23,45,69*
O=C(CN1CCN(c2ccccc2O)CC1)NC(=O)NCc1ccco1,.,.,.,-27,.,.
CCOc1ccc(-c2nc(C#N)c(N3CCN(Cc4ccccc4)CC3)o2)cc1,3,0.6,0.3,.,67*,36
COc1cccc(/C=N\n2c(C)nnc2C)c1OC,10,1.2,1.1,12,-8,-18
Cc1ccc2nc(Nc3nc(-c4ccccc4)cc(=O)[nH]3)nc(C)c2c1,-17,0.7,0.5,23,55*,26
COC(=O)c1onc(C(=O)c2ccccc2)c1C(=O)OC,6,0.4,0.5,-16,51*,62*

# Bioassay records (PubChem)
